Screening results (PubChem)
FLuc counter = counter-screen for miR-21 project: firefly luciferase inhibitors or activators; P08659; purified FLuc, Km substrates, luminescence inhibition; Potency, µM (titrated, usually from 57.5 µM), usual class: inhibitors; actives 6.9% (n = 360,000); AID 588342; further: nearly all actives have a fitted effect of over 55% in size
Target sequence (P08659 whole entry, looked up): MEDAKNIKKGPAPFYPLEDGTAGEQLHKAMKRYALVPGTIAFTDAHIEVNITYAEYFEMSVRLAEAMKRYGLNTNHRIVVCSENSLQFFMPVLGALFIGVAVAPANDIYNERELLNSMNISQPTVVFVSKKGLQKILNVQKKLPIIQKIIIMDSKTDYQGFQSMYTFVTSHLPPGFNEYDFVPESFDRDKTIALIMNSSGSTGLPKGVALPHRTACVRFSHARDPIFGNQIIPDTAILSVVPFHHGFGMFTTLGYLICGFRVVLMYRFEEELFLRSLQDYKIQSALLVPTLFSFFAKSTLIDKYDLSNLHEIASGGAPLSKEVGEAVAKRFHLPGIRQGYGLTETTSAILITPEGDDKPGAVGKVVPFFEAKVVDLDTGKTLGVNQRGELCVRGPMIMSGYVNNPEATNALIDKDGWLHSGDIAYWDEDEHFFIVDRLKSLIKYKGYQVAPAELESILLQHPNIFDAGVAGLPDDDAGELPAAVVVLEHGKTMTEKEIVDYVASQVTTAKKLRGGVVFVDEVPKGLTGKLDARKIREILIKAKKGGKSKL
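Biochemical qHTS of compounds, final roughly 60 µM downward over six points, against 10 nM purified firefly luciferase using Km concentrations of substrates (10 uM D-luciferin, 10 uM ATP) in Tris acetate pH 7.5 buffer; luminescence output.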
ELG1 genotoxic = induces genotoxicity in HEK293T cells with luciferase-tagged ELG1. HEK293T ELG1-luciferase reporter, luminescence, 16 h. Potency, µM (doses to about 46 µM), usual class: activators. actives 1.3% (n = 330,000); further: nearly all actives have a fitted effect of over 60% in size
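Quantitative HTS format in 1536-well plates. HEK293T ELG1-luciferase reporter cells receive test compound and are incubated 16 hr at 37 °C, 5% CO2; ONE-Glo added, 30 min room temperature, then luminescence read.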
SMN2 splice enh = increases expression of the SMN2 splice variant. AID 1458. Potency, µM (top dose mostly 46.1 µM), actives largely listed as activators. HEK293 SMN2-luciferase splicing reporter, luminescence, 30-36 h. actives 2.8% (n = 210,000); further: nearly all actives have a fitted effect of over 55% in size
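HEK293 cells carry an SMN2 minigene-luciferase reporter in which exon 7 inclusion puts luciferase in frame. Cells were seeded at 2000 cells/well, attached for 10-12 hours, then exposed to compounds for 30-36 hours at 37C before ONE-Glo luminescence.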
Rab9 promoter act = Rab9 promoter activation; Huh7 Rab9 promoter-luciferase reporter, luminescence, 24 h; Potency, µM (top dose mostly 9.22 µM), usual class: activators; actives 2.8% (n = 320,000); AID 485297; further: nearly all actives have a fitted effect of over 60% in size
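Cells were plated at 1500 per well in reduced-serum medium with 10% FBS and left 2 h. Compound in DMSO was then added for 24 h at 37 °C. Reporter signal was read by luminescence after 10 min with luciferase detection reagent.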
NPC1 prom act = NPC1 promoter activation | Potency, µM (titrated, usually from 9.22 µM), usual class: activators | Huh7 NPC1 promoter luciferase reporter, 24 h | actives 2.4% (n = 320,000); further: nearly all actives have a fitted effect of over 60% in size
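Stable NPC1-promoter luciferase Huh7 line; cpd (DMSO) 24 h, 37 °C, 5% CO2; Amplite luciferase reagent 10 min RT; luminescence readout. qHTS format.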
A number is an active result; . = inactive; ? = inconclusive; / = no result shown; [ ] = another dose, or the depositor's remark. This is a sample that favours compounds with a hit; in the whole collection about 7.4% have one here. The call rests on the fitted dose curve; in most records, active means well fitted curve in the direction sought with a large enough effect; inconclusive means small, poorly fitted or top-dose-only effect, or another doubt; inactive means no such curve, though single readings can be large; an effect the other way counts as inactive or inconclusive.

SMILES | FLuc counter | ELG1 genotoxic | SMN2 splice enh | Rab9 promoter act | NPC1 prom act
COc1ccc(-c2nn(-c3ccccc3)cc2C2NC(=O)NC(C)=C2C(=O)OC(C)C)cc1Cl (stereo not given) | . | / | . | / | /
C=CCn1c(C)cc(C(=O)CSc2nc3ccccc3c(=O)[nH]2)c1C | 9.53µM | 2.91µM | . | 0.794µM | ?
COc1ccc(C(=O)Nc2ccccc2C(=O)Nc2cc(C)ccn2)cc1 | 1.3µM | . | / | 3.5µM | 1.8µM
O=C(NCC(c1ccco1)N1CCc2ccccc21)C(=O)Nc1ccc(F)cc1F (stereo not given) | . | ? | / | . | .
Cc1cccc2nc(CSc3ncccc3C(=O)O)cn12 | 27µM | . | . | . | .
COc1ccc(-n2nc(C(=O)NCC(=O)N3CCOCC3)c3ccccc3c2=O)c(OC)c1 | 24µM | . | / | . | .
CC(C)C(=O)Nc1cccc(C(=O)Nc2nnc(C(C)C)s2)c1 | ? | ? | 11µM | 1.4µM | 2.8µM
COc1ccc2oc(C(=O)OC(C)C(=O)Nc3ccc(N4CCOCC4)cc3)c(C)c2c1 (stereo not given) | . | . | / | . | .
COc1ccc(C(=O)/C=C(\N)C(F)(F)F)c(O)c1 | 10.7µM | . | . | . | .
CC(=O)c1ccc(NC(=O)c2nc(-c3ccccc3)n(-c3ccc(C)cc3)n2)cc1 | 15µM | / | / | / | /
Cn1cccc1C(=O)OCC(=O)Nc1ccc2c(c1)OCCO2 | / | 1.03µM | / | / | /
CC(C)N(Cc1ccccc1)C(=O)c1cc2ccc3cccnc3c2[nH]1 | 19µM | / | / | / | /
CCOc1cc(S(=O)(=O)NCCc2c(C)[nH]c3ccc(C)cc23)ccc1Br | . | / | . | / | /
COC(=O)[C@]1(C)N[C@H](CN(C)S(=O)(=O)c2ccc(C)cc2)[C@@H]2C(=O)N(C)C(=O)[C@@H]21 | / | . | / | / | /
C/C=C/Cn1cccc(C(=O)Nc2ccc(OC)cc2)c1=O | 23.9µM | . | . | ? | ?
NC(N)=NNC(=O)C(=O)O | / | / | .[9.22 µM] | / | /
C[C@@H]1OC(Nc2ccc(N=Nc3ccccc3)cc2)[C@H](O)[C@H](O)[C@H]1O (stereo not given in full) | 23.9µM | . | / | ? | ?
CCOc1cc(/C=N\Nc2ncc(F)c(N3CCOCC3)n2)ccc1Oc1nc(Cl)ncc1F | 21µM | . | / | . | .
Cc1nnc(NC(=O)c2cccc(NC(=O)C(C)C)c2)s1 | . | . | . | . | .
Cc1cc(Cl)ccc1OC(C)C(=O)OCC(=O)Nc1ccc2[nH]c(=O)[nH]c2c1 (stereo not given) | . | . | / | . | .
Cc1oc(-c2ccc3c(c2)OCCO3)cc1C(=O)NCC(=O)O | . | . | / | . | .
CC(=O)c1c(C)[nH]c(C(=O)Nc2cc(C)ccc2C)c1C | . | . | . | . | .
COc1ccc(C(=O)COc2ccc(C)cc2NC(C)=O)cc1 | . | ? | / | 1.3µM | 3.5µM
COC(=O)[C@@H]1CCCN1C(=O)CCc1nnc(CCC2CCCCC2)o1 | 19µM | ? | ? | ? | .
O=C(NNc1c2ccccc2nc2ccccc12)c1ccccc1O | ? | . | . | . | .
SMILES | FLuc counter | ELG1 genotoxic | SMN2 splice enh | Rab9 promoter act | NPC1 prom act
CCCc1cc(=O)[nH]c(N/N=C/C=C\c2ccccc2)n1 | . | . | . | . | .
COc1cccc(-n2cnc3c(sc4nc(N5CCOCC5)c5c(c43)CCCC5)c2=O)c1 | . | . | . | . | .
O=C(NN=C1c2ccccc2-c2ccccc21)c1ccccn1 | 5.36µM | . | . | . | .
Cc1c(C(=O)NCc2ccccn2)oc2ccc(Br)cc12 | ? | . | / | ? | ?
CCOc1ccc(C(=O)COC(=O)c2cccc(-n3cnnn3)c2)cc1 | 2.69µM | . | / | ? | ?
O=C(Nc1cccnc1)Nc1ccc(F)c(Cl)c1 | 23.9µM | . | / | . | .
CSc1nc2ccc(NC(=O)c3ccc(=O)[nH]c3)cc2s1 | ? | . | / | . | .
COc1cc(/C=C/C(=O)c2ccc3c(c2)OCCO3)cc(OC)c1OC | ? | . | / | . | .
Cc1ccc(-c2nc(-c3ccccn3)no2)cc1[N+](=O)[O-] | 1.51µM | 2.06µM | / | 0.316µM | 0.316µM
N/C(=N\OC(=O)COc1ccc(Cl)cc1Br)c1ccncc1 | 10.7µM | 8.2µM | 11.2µM | 3.55µM | 3.55µM
CC(=O)N(C)c1nc(-c2ccc(Cl)cc2)cs1 | ? | . | . | 3.5µM | ?
Cc1ccc2nc(-c3ccccc3)c(NC(=O)c3ccco3)n2c1 | . | . | . | . | .
O=C(NC(=S)Nc1nc2ccccc2s1)c1ccco1 | 1.51µM | ? | 11.2µM | ? | ?
COc1ccc(-c2nn(-c3ccccc3)cc2CO)cc1 | ? | ? | . | ? | .
O=C(N=Nc1c(O)[nH]c2ccccc12)c1ccco1 | 5.4µM | ? | / | 2µM | 3.5µM
Cc1ccccc1-c1nc(C#N)c(N2CCC(C)CC2)o1 | 23.9µM | . | / | . | .
COc1ccccc1C(=O)Nc1cccc(OCc2cc(=O)n3ccccc3n2)c1 | 7.57µM | / | / | / | /
O=C(COC(=O)c1cccs1)c1ccc2c(c1)OCCO2 | 0.076µM | 10µM | . | 0.32µM | 1.6µM
COc1cc(C)ccc1OCCCOc1ccccc1Cl | 6.7µM | ? | 13µM | 3.5µM | 2.8µM
CCN(CC)CCn1c(-c2ccccc2)nc2c(NCCO)nc(C)nc21 | / | / | . | / | /
NC(=O)c1cnn(-c2ccc3ccccc3c2)c1N | ? | ? | 17.8µM | 3.98µM | .
Cc1ccccc1-c1nc2ccccc2o1 | 8.5µM | . | . | . | .
CCc1c(C)sc2c1CCN(Cc1ccccc1)C2c1ccccc1 (stereo not given) | . | / | / | / | /
Cc1cc(C)cc(C(=O)N2CC(=O)Nc3ccc(Br)cc3C2c2ccccc2)c1 (stereo not given) | . | / | / | / | /
CCCN1CCN(C(=O)C(NC(=O)c2ccco2)C(C)C)CC1 (stereo not given) | . | . | / | . | .
SMILES | FLuc counter | ELG1 genotoxic | SMN2 splice enh | Rab9 promoter act | NPC1 prom act
COc1cccc(NC(=O)C2CCN(S(=O)(=O)c3ccc4[nH]c(=O)ccc4c3)CC2)c1 | . | . | / | . | .
Cc1cc(N/N=C/c2ccccc2Br)nc2ccccc12 | 12µM | . | . | . | .
O=C1C2C(C(=O)N1/N=C/c1cc([N+](=O)[O-])ccc1O)C1C=CC2C12CC2 (stereo not given) | . | . | . | . | .
COc1ccc(C2=NOC(Cn3nc(-c4ccccc4)cc3C(=O)O)C2)cc1 (stereo not given) | 4.8µM | . | / | . | .
COc1ccc(NC(=O)O/N=C/c2ccncc2)cc1 | ? | . | . | . | .
Cc1sc2ncnc(N3CCC(C(=O)Nc4nc(-c5cccs5)cs4)CC3)c2c1C | 11µM | . | / | . | .
CCCC(=O)Nc1ccc(NC(=O)c2ccccc2F)cn1 | ? | . | / | ? | ?
COc1ccc(N2CCN(C(=O)COc3ccc(S(=O)(=O)N4CCOCC4)cc3C)CC2)cc1 | . | . | / | . | .
Cc1ccc(C(C)NC(=O)COC(=O)C2=COCCO2)cc1C (stereo not given) | . | . | / | . | .
COc1ccc(C(CNC(=O)CCNC(=O)c2ccccc2OC)N2CCCC2)cc1 (stereo not given) | . | . | / | . | .
Cc1ccc2nc(-c3cccc(N)c3)[nH]c2c1 | 0.95µM | ? | 2.2µM | 1.6µM | 0.79µM
Cc1cccc2cc(CN(CCCO)C(=O)Nc3cccc(Cl)c3)c(=O)[nH]c12 | 21µM | . | . | . | .
CCn1nc(C(=O)OCC(=O)NCC(C)C)c2ccccc2c1=O | . | . | . | . | .
Cc1c(CC(=O)N2CCC(C(N)=O)CC2)c(=O)oc2cc3c(cc12)CCC1(CCCCC1)O3 | 19µM | . | / | . | .
CCc1nnc(SCc2nc(-c3ccccc3F)oc2C)c2cc3sccc3n12 | . | / | / | / | /
